Assay outcomes deposited in PubChem by several laboratories.
Shown are actives, neighbours in structure and some others; about 3.6% of the full set was active somewhere.
MazF activator = activators of E. coli MazEF toxin-antitoxin RNase; P0AE70; FAM/BHQ RNA-DNA oligo cleavage fluorescence, 5 h; activation, % at 20 µM; hit rate 0.32% among 350,000; AID 504720; in the data active means activation above about 50%
Target sequence (P0AE70 whole entry, looked up): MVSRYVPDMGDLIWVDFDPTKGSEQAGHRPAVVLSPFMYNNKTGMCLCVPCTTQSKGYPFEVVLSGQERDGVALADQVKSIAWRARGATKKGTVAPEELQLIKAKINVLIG
BoNT F protease = blocks Botulinum neurotoxin F light chain protease; Multiplex microsphere protease cleavage assay, flow cytometry; inhibition, % at 10 µM; hit rate 0.22% among 360,000; AID 588497; in the data active means inhibition above about 35%, passing the limit was not always enough
BoNT-A LC inh2 = inhibitors of Botulinum neurotoxin A light chain protease | AID 588499 | multiplex microsphere protease substrate cleavage, flow cytometry | hit rate 0.17% among 360,000 | inhibition, % at 10 µM
Bead autofluor = flagged as autofluorescent in microsphere protease counterscreen. hit rate 3.1% among 360,000. compound autofluorescence counterscreen, microsphere flow cytometry; hits give high values. fluorescence intensity (concentration not given with the values); in the data active means fluorescence intensity above about 16000
Anthrax LF inh2 = blocks Bacillus anthracis lethal factor protease; hit rate 0.12% among 360,000; multiplex microsphere protease cleavage assay, LF; inhibition, % at 10 µM; P15917
BoNTA LC inh 1 = blocks botulinum neurotoxin A light chain protease | shares compounds with BoNT F protease | multiplex microsphere protease assay, flow cytometry | inhibition, % at 10 µM | hit rate 3% among 720 | AID 602139; in the data active means inhibition above about 32%
BoNTF LC inh 1 = blocks botulinum neurotoxin F light chain protease; shares compounds with BoNT F protease; multiplex microsphere protease cleavage assay, flow cytometry; inhibition, % at 10 µM; 720 tested, under 10 active; call rule not given here
Anthrax LF CP1 = inhibitors of Bacillus anthracis lethal factor protease; shares compounds with BoNT F protease; multiplex microsphere protease cleavage assay, LF; inhibition, % at 10 µM; 720 tested, under 10 active; call rule not given here
BoNT-A LC CP2 = blocks botulinum neurotoxin A light chain protease. shares compounds with BoNT-A LC inh2. multiplex microsphere protease cleavage assay, flow cytometry. inhibition, % at 10 µM. hit rate 10% among 150. AID 602325; in the data active means inhibition above about 24%
LF protease CP2 = inhibitors of Bacillus anthracis lethal factor protease; shares compounds with BoNT-A LC inh2; multiplex microsphere protease cleavage assay; inhibition, % at 10 µM; hit rate 7% among 150; in the data active means inhibition above about 25%
BoNT-F LC CP2 = BoNT/F light chain protease inhibition; shares compounds with BoNT-A LC inh2; multiplex microsphere protease cleavage assay, flow cytometry; inhibition, % at 10 µM; hit rate 7% among 150; AID 602336; in the data active means inhibition above about 25%
Hits are given with their value; - = inactive; ? = inconclusive; . = not tested or not shown; + = active, no number. Unless noted, no stated cut-off is given here; in the data, active means inhibition above about 30%; inconclusive means no clear call, values can overlap the other calls; inactive means below that.

SMILES	MazF activator	BoNT F protease	BoNT-A LC inh2	Bead autofluor	Anthrax LF inh2	BoNT-A LC CP2	LF protease CP2	BoNT-F LC CP2	others
CC1CCN(c2ccc3c(c2)S(=O)(=O)c2cccc(C(=O)NC4CCCCC4)c2C3=O)CC1	-	-	-	-	-	-	-	-
O=C(CCCN1C(=O)NC2(CCCC2)C1=O)NCc1ccccc1	-	-	-	-	-	.	.	.
Cc1c(Cl)cccc1NC(=O)CNC(=O)CCS(=O)(=O)c1ccc(F)cc1	-	-	-	?	-	.	.	.
NC(=O)C1CCN(CC(O)COCc2ccccc2Cl)CC1 (stereo not given)	-	-	-	-	-	.	.	.
Cc1ccc2oc(-c3cccc(NC(=O)c4ccc(Br)o4)c3C)nc2c1	-	-	-	-	-	.	.	.
CC(Oc1ccccc1F)c1nnc(SCC(=O)c2c(N)n(C3CC3)c(=O)[nH]c2=O)o1 (stereo not given)	-	91	96	-	98	-	-	-
CCN(CC)c1ccc(-c2sc(Nc3ccccc3)n[n+]2-c2ccc(F)cc2)cc1	-	-	-	17190	44	-	-	-
O=c1[nH]c2cc3c(cc2cc1CN(Cc1cccs1)Cc1nnnn1Cc1ccco1)OCCO3	-	-	-	-	-	.	.	.
COc1ccccc1CC(=O)NC1CCCCCC1	-	-	-	-	-	.	.	.
CC1(C)OC(=O)C2=C(C[C@@H](C3CCCC3)O[C@H]2c2ccc(Cl)cc2)O1	.	-	-	-	-	.	.	.
Cc1cc2ccccc2n1CCNC(=O)C1CC1	-	-	69	-	44	-	-	-
COc1cc(C2=NOC(C(=O)N3CCCCCC3)C2)cc(OC)c1OC (stereo not given)	-	-	-	-	-	.	.	.
COc1ccccc1N1CCN(c2ccc3c(c2)S(=O)(=O)c2cccc(C(=O)NCC4CC4)c2C3=O)CC1	-	-	-	-	-	-	-	-
Cc1cccc(C(=O)Nc2ccc(C(=O)N/N=C/c3ccco3)cc2)c1	-	-	-	-	-	.	.	.
Cn1ccnc1C(O)c1cc(C(C)(C)C)c(O)c(C(C)(C)C)c1 (stereo not given)	-	-	-	-	32	.	.	.	BoNTA LC inh 1=-;BoNTF LC inh 1=-;Anthrax LF CP1=-
CS(=O)(=O)c1ccc(C(=O)Nc2ccc(N3CCCCC3)cc2)c(Cl)c1	-	-	-	-	-	.	.	.
CC(CN1CCOCC1)C(=O)c1ccccc1 (stereo not given)	-	-	-	-	-	.	.	.	BoNTA LC inh 1=-;BoNTF LC inh 1=-;Anthrax LF CP1=-
Cn1ccc2c(-c3ccc(C(=O)O)cc3)cc3c(c21)C1CCC3C1 (stereo not given)	.	-	-	-	-	-	-	-
O=C(NCc1cc(C(F)(F)F)ccc1Cl)c1cccc2c1C(=O)c1ccc(N3CCC(Cc4ccccc4)CC3)cc1S2(=O)=O	-	-	-	-	-	-	-	-
Cc1cccc(NC(=O)NCc2ccc3[nH]c(C)cc3c2)c1	-	-	50	-	-	-	-	-
CCCCCCN1C[C@@H](O)[C@H](n2cc(COC(=O)c3ccccc3)nn2)C[C@@H]1c1ccc(C)cc1	-	-	-	-	-	.	.	.
O=C(Nc1ccccc1C(=O)O)c1cccc(S(=O)(=O)Nc2ccc(Br)cc2)c1	-	-	-	-	-	.	.	.	BoNTA LC inh 1=-;BoNTF LC inh 1=-;Anthrax LF CP1=-
CCNc1nnc(SCC(=O)N2c3ccccc3NC(=O)CC2C)s1 (stereo not given)	-	-	-	-	-	.	.	.
CC(C)OC(=O)N(C)C[C@H]1OCc2cnnn2CCCC(=O)N([C@H](C)CO)C[C@@H]1C	-	-	-	-	-	.	.	.
Cc1cccc(C)c1NC(=O)C1CC(=O)N(C(C)C)C1 (stereo not given)	-	35	-	-	-	.	.	.	BoNTA LC inh 1=-;BoNTF LC inh 1=-;Anthrax LF CP1=-
SMILES	MazF activator	BoNT F protease	BoNT-A LC inh2	Bead autofluor	Anthrax LF inh2	BoNT-A LC CP2	LF protease CP2	BoNT-F LC CP2	others
COc1ccccc1C(CNC(=O)c1ccc(C)c(S(=O)(=O)N2CCCCC2)c1)N1CCCC1 (stereo not given)	-	-	-	71619	-	-	-	25
O=C(CSc1ncnc2nc[nH]c12)c1ccc2ccccc2c1	-	-	-	-	-	.	.	.
Brc1cc2c(cc1C1Nc3ccccc3C3C=CCC31)OCO2 (stereo not given)	-	-	-	-	-	.	.	.
COc1ccc(-n2nc(C)c3onc(C)c3c2=O)cc1	-	-	-	-	-	.	.	.
COc1ccccc1Cc1c(-c2ccc(C#N)cc2)nc2c(Cl)cc(C(F)(F)F)cn12	.	-	-	-	-	-	-	-
Cc1cc2ccccc2n1CCNC(=O)C1CCCCC1	-	-	96	-	-	-	-	-
CC1CCN(c2ccc3c(c2)S(=O)(=O)c2cccc(C(=O)NCc4ccc(F)cc4)c2C3=O)CC1	+	-	-	-	-	-	-	-
Cc1cc(/C=N/NC(=O)c2cccs2)c(C)n1-c1ccccc1	-	-	-	-	-	.	.	.
COc1ccc(C(CNC(=O)c2cccc(S(=O)(=O)N3CCCCC3)c2)N2CCCC2)cc1 (stereo not given)	-	-	-	-	-	-	-	-
Cc1cc(C)nc(NS(=O)(=O)c2ccc(NC(=O)c3ccc4c(c3)OCCO4)cc2)n1	-	36	-	-	-	.	.	.	BoNTA LC inh 1=-;BoNTF LC inh 1=-;Anthrax LF CP1=-
Cc1ccc(S(=O)(=O)N(C)C[C@H]2Oc3ncc(Br)cc3C(=O)N([C@H](C)CO)C[C@@H]2C)cc1	-	-	-	-	-	.	.	.
CC1CCN(S(=O)(=O)c2cccc(C(=O)NC3CCCC3)c2)CC1	-	-	-	?	-	.	.	.
COC(=O)c1ccccc1-c1c2ccc(=N)cc-2oc2cc(N)ccc12	.	62	-	34738	61	-	-	-
O=C(CCC1CCCC1)N1CCN(S(=O)(=O)c2ccc(Br)cc2)CC1	-	83	80	-	89	-	-	-
O=C(Cc1ccccc1)c1ccccn1	-	-	33	-	-	33	29	-
COCCNC(=O)C1(C)CCCN(C(=O)c2c(-c3ccccc3)noc2C)C1 (stereo not given)	.	-	-	-	-	.	.	.
CCC(C(=O)NCCCN1CCOCC1)n1c2ccccc2c2nc(=O)cc(C)n21 (stereo not given)	-	-	-	-	-	.	.	.
COc1ccc(C(CNC(=O)c2cc(S(=O)(=O)N3CCCCC3)ccc2C)N2CCCC2)cc1 (stereo not given)	-	45	-	19413	-	-	-	35
COCCN(C(=O)COC(=O)CSc1ccc(Cl)cc1)c1c(N)n(Cc2ccccc2)c(=O)[nH]c1=O	-	?	?	?	?	.	.	.
CCN(CC)c1ccc2cc(C(=O)c3cccs3)c(=O)oc2c1	.	-	54	-	33	-	-	-
COc1ccc(C(CNC(=O)c2ccc(OC)c(S(=O)(=O)N3CCCC3)c2)N2CCCC2)cc1 (stereo not given)	-	40	-	21380	-	-	-	-
